For 24 compounds, Potency results are on record in PubChem BioAssay (NCATS).

Inconclusive results are not listed. Entries that show only a call come without a potency. Active and inactive are the calls of the source. Calls come from the whole dose curve; as a rule, active = well fitted cell-killing curve with a large enough effect; inconclusive = small, poorly fitted or top-dose-only effect, or effect the other way; inactive = no such curve, though single readings can be large or run the other way.
Potency is the fitted concentration of half-maximal effect.

The nature of the experiment: qHTS of pediatric cancer cell lines to identify multiple opportunities for drug repurposing: Confirmatory screen for Saos-2 cells (AID 1347127). Note: nearly all actives have a fitted effect of over 60% in size. As to conditions: Saos-2 osteosarcoma cell viability; series mostly up to 45.9 µM. The method in brief: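 Viability after 48 h compound treatment at 37C, 500-1,000 cells/well, read as ATP luminescence with CellTiter-Glo. Primary screens used 11-point (MIPE, 0.78 nM-46 µM) or 8-point (NPC, 0.59 nM-46 µM) final concentrations; follow-up screens used 11-point dilutions.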
A general note: In qHTS, concentration-response curves come from the screen itself.
In the case of `CN1CCN(c2ncc(-c3cc(Cl)cc(Cl)c3Cl)c(N)n2)CC1`, the Potency result is “inactive”.

For the compound `C[C@@H]1[C@H](O)[C@@H](C)C=CC=CC=CC=CC=CC=CC=C[C@H](O[C@@H]2O[C@H](C)[C@H](O)[C@H](N)[C@@H]2O)C[C@@H]2O[C@](O)(C[C@@H](O)C[C@@H](O)[C@H](O)CC[C@@H](O)C[C@@H](O)CC(=O)O[C@H]1C)C[C@H](O)[C@@H]2C(=O)O`, the Potency result was “inactive”.

For `O=c1[nH]nc(OCCCc2ccc(Cl)cc2)c(NCc2cccnc2)c1Br`, the Potency result was “inactive”.

With `CCC(=O)OCC(=O)[C@@]1(OC(=O)CC)[C@@H](C)C[C@@H]2[C@H]3CCC4=CC(=O)C=C[C@]4(C)[C@@]3(F)[C@@H](O)C[C@@]21C`, the Potency entry is “inactive”. To `CC[C@]1(O)C[C@H]2CN(CCC3=c4ccccc4=N[C]3[C@@](C(=O)OC)(c3cc4c(cc3OC)N(C)[C@H]3[C@@](O)(C(N)=O)[C@H](O)[C@]5(CC)C=CCN6CC[C@]43[C@@H]65)C2)C1` belongs 46.5 nM (active); to `COc1cc(CNC(=O)CCCCC=CC(C)C)ccc1O`, “inactive”. On to `CCC(c1ccc(O)cc1)C(CC)c1ccc(O)cc1` (centres undefined), for which the Potency entry is “inactive”. To `CC(C)n1c(C=C[C@H](O)C[C@H](O)CC(=O)O)c(-c2ccc(F)cc2)c2ccccc21` belongs 1040 nM (active). In the case of `CCOC(=O)[C@H](CCc1ccccc1)N[C@@H](C)C(=O)N1CCCC1C(=O)O` (some centres undefined) it was 11700 nM (active); in that of `CC1=C(CC(=O)O)c2cc(F)ccc2C1=Cc1ccc(S(C)=O)cc1` (centres undefined), “inactive”. To `CSc1cccc(Nc2ncc3cc(-c4c(Cl)cccc4Cl)c(=O)n(C)c3n2)c1` belongs 2330 nM (active); to `Cc1ccccc1-n1c(Cn2nc(-c3cccc(O)c3)c3c(N)ncnc32)nc2cccc(C)c2c1=O`, “inactive”. Regarding `CCC[C@H](Nc1nc(-c2ccc(NC(=O)NCC)c(OC)c2)ncc1C)c1cccnc1`, the Potency was 208 nM (active). As for `CCN(CCO)CCCOc1ccc2c(Nc3cc(CC(=O)Nc4cccc(F)c4)[nH]n3)ncnc2c1`, the Potency entry is “inactive”.

Consider `CC[C@H](NC(=O)[C@H](C)NC)C(=O)N1C[C@@H](O)C[C@H]1Cc1c(-c2[nH]c3cc(F)ccc3c2C[C@H]2C[C@H](O)CN2C(=O)[C@H](CC)NC(=O)[C@H](C)NC)[nH]c2cc(F)ccc12`, for which the Potency is 5220 nM (active).

As to `CC1(COc2ccc3c(c2)ncn3-c2ccc3cccc(N4CCC(N)CC4)c3n2)COC1`, the Potency result was “inactive”. With `COc1cc([C@@H]2c3cc4c(cc3[C@@H](O[C@@H]3O[C@@H]5CO[C@@H](C)O[C@@H]5[C@H](O)[C@@H]3O)[C@H]3COC(=O)[C@H]23)OCO4)cc(OC)c1O`, the Potency was 5220 nM (active). In the case of `COc1cc2ncnc(Nc3cc(Br)c(O)c(Br)c3)c2cc1OC` it was “inactive”.

On to `CON(C)C(=O)N1N=C(c2cc(F)ccc2F)S[C@]1(CCCN)c1ccccc1`, for which the Potency was 5.9 nM (active). To `C[C@@H]1C[C@H]2[C@@H]3CCC4=CC(=O)C=C[C@]4(C)[C@@]3(F)[C@@H](O)C[C@]2(C)[C@@]1(O)C(=O)CO` belongs “inactive”; to `C[C@H](c1ccc(F)cc1CCCC(=O)O)N(c1cc(F)ccc1F)S(=O)(=O)c1ccc(Cl)cc1`, “inactive”; to `Cc1ccc(C(=O)N(CCCN)[C@@H](c2nc3cc(Cl)ccc3c(=O)n2Cc2ccccc2)C(C)C)cc1`, 67.6 nM (active). In the case of `Cc1ccc(C(=O)N(CCCN)[C@@H](c2oc3cc(Cl)ccc3c(=O)c2Cc2ccccc2)C(C)C)cc1` it was 9.3 nM (active). With `O=C1Nc2ccc(I)cc2C1=Cc1cc(Br)c(O)c(Br)c1`, the Potency result is “inactive”.
